Reference: PubChem BioAssay (Tox21)
Records with an inconclusive call do not appear. Active and inactive are the calls of the source. Unless noted, the call rests on the fitted dose curve; in most records, active means well fitted curve in the direction sought with a large enough effect in the repeat runs; inconclusive means weak or mixed curves; inactive means no such curve, though single readings can be large; an effect the other way counts as inactive or inconclusive.

How the values were obtained:
[1] = qHTS assay to identify small molecule antagonists of the vitamin D receptor (VDR) signaling pathway - cell viability counter screen (AID 743225); further: nearly all actives have a fitted effect of over 50% in size
In short: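 Parallel cytotoxicity test: VDR-UAS-bla HEK 293T, 3 nM (final) 1-alpha,25-dihydroxyvitamin D3 with test compound, 16 h, 37C. Endpoint is CellTiter-Glo luminescence in the same wells.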

[2] = qHTS assay to identify small molecule agonists of the NFkB signaling pathway - cell viability counter screen (AID 1159515; calls by dose curve; further: series mostly up to about 61 µM; nearly all actives have a fitted effect of over 55% in size)
In short: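 NFkB-bla ME-180 cells, 2,000/well, were plated overnight at 37 C, 5% CO2, then exposed to compounds in DMSO for 5 hr. After the bla FRET read, CellTiter-Glo was added to the same wells; luminescence was read after 30 min at room temperature.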

[3] = qHTS assay to identify small molecule agonists of the endoplasmic reticulum stress response signaling pathway (AID 1159516; active means well fitted activation curve with a large enough effect in the signal ratio in the repeat runs, not every such curve was filed as active; the % refers to the signal ratio)
In short: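 CellSensor ESRE-bla HeLa cells, carrying a beta-lactamase reporter driven by the ER stress response element, were plated overnight and exposed to compounds for 5 hr at 37 C. Reporter activity was read as FRET substrate fluorescence after 2 hr at room temperature.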

[4] = qHTS assay to identify small molecule agonists of the endoplasmic reticulum stress response signaling pathway - cell viability counter screen (AID 1159517; calls by dose curve; further: series mostly up to about 61 µM; nearly all actives have a fitted effect of over 50% in size)
In short: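 Counter-screen wells were identical to the reporter wells. Cells were plated at 1,500 per well and dosed for 5 hr, then read for luminescence 30 min after CellTiter-Glo addition.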

[5] = qHTS assay to identify small molecule antagonists of the retinoid-related orphan receptor gamma (ROR-gamma) signaling pathway - cell viability counter screen (AID 1159520); further: nearly all actives have a fitted effect of over 50% in size
In short: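 Tet-on ROR gamma CHO cells were given compounds for 2 hr, then doxycycline hyclate at 1 uM final, and incubated 16 hr at 37 C. Viability was measured as ATP content by CellTiter-Glo luminescence.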

[6] = target: Nuclear receptor ROR-gamma (Homo sapiens) (UniProt P51449); assay: qHTS assay to identify small molecule antagonists of the retinoid-related orphan receptor gamma (ROR-gamma) signaling pathway (AID 1159521;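 further: CHO cells with doxycycline inducible ROR-gamma driving an RORE luciferase reporter; top concentration of the series differs between compounds; nearly all actives have a fitted effect of over 50% in size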)
In short: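 Decreased RORE-driven luciferase luminescence indicates antagonism. Tet-on RORγ CHO cells received compound, then 1 uM final doxycycline 2 h later; signal read after 16 h incubation.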

[7] = qHTS assay to identify small molecule agonists of the AP-1 signaling pathway - cell viability counter screen (AID 1159525; calls by dose curve; further: nearly all actives have a fitted effect of over 55% in size)
In short: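 AP-1-bla ME-180 cells in Opti-MEM with 0.5% dialyzed FBS, compound exposure 5 h at 37 C in 15-point titration. Viability read in the same wells as ATP content by CellTiter-Glo luminescence, normalised to tetra-n-octylammonium bromide and DMSO controls.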

[8] = qHTS assay to identify small molecule agonists of the AP-1 signaling pathway (AID 1159526; calls by dose curve)
[9] = qHTS assay to identify small molecule agonists of the RXR signaling pathway - cell viability counter screen (AID 1159529)
In short: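 In this parallel viability measure, GeneBLAzer RXR-alpha HEK 293T cells (2% charcoal-stripped FBS) were given a 5 hr preincubation, treated with compounds 16 hr at 37 C, and read by CellTiter-Glo luminescence.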

[10] = qHTS assay to identify small molecule antagonists of the retinoid acid receptor (RAR) signaling pathway - cell viability counter screen (AID 1159551); further: nearly all actives have a fitted effect of over 35% in size
In short: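 C3RL4 cells were seeded overnight at 37 C, then treated with compounds plus 1 uM (final) retinol for 6 h at 37 C. Viability was read as ATP by CellTiter-Glo luminescence after 30 min at room temperature.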

[11] = qHTS assay to identify small molecule antagonists of the estrogen related receptor (ERR) signaling pathway from Tox21 library - cell viability counter screen (AID 1224834); further: nearly all actives have a fitted effect of over 30% in size
In short: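 ERR reporter cells were plated 6 h before compound addition, then exposed to test compounds in DMSO for 17.5 h at 37 C. Viability was read as CellTiter-Fluor fluorescence after a 30-minute incubation at 37 C.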

[12] = target: Retinoic acid receptor RXR-alpha (Homo sapiens) (UniProt P19793); assay: qHTS assay to identify small molecule agonists of the RXR signaling pathway (AID 1159527; calls by dose curve; further: nearly all actives have a fitted effect of over 35% in size)
Chain of Retinoic acid receptor RXR-alpha (Homo sapiens) (P19793 whole entry, looked up): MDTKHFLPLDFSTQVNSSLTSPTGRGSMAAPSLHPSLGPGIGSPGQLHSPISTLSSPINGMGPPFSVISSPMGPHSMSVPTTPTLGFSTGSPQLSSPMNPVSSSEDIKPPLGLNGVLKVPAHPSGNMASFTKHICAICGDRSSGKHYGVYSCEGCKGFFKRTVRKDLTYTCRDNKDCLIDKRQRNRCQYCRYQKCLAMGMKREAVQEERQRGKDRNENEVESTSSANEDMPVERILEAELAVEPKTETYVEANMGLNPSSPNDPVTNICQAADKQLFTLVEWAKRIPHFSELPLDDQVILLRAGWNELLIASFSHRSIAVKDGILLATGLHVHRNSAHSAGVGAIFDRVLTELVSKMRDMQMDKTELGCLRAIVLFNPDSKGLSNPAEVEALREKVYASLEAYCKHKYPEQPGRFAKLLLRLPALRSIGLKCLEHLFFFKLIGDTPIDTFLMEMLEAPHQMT
In short: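 16 hr incubation of compound-treated RXR-alpha-UAS-bla HEK 293T cells (2% charcoal-stripped FBS, 37 C) preceded a 2 hr room-temperature LiveBLAzer FRET substrate step and blue/green fluorescence measurement.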

[13] = qHTS assay to identify small molecule antagonists of the retinoic acid receptor (RAR) signaling pathway (AID 1159552; further: nearly all actives have a fitted effect of over 50% in size)
In short: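 C3RL4 RARE-luc cells, overnight plating; retinol 1 uM final added right after compound; 6 hr 37 C; luciferase read at 30 min RT.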

[14] = qHTS assay to identify small molecule agonists of the retinoic acid receptor (RAR) signaling pathway (AID 1159553)
In short: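 C3RL4 cells carrying a RARE luciferase reporter were plated overnight at 37 C, then exposed to compounds in DMSO for 6 hr at 37 C and 5% CO2. Luminescence was read 30 min after luciferase reagent addition at room temperature.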

Measured: Potency

Cc1ccc(-c2ncc(Cl)cc2-c2ccc(S(C)(=O)=O)cc2)cn1
not listed: [12] | [13] | [14]
inactive: all other assays above

C=CC(=O)OCCCl
not listed: [1] | [7]
inactive: all other assays above

NC(=O)N1c2ccccc2CC(=O)c2ccccc21
not listed: [1] | [7] | [13] | [14]
inactive: all other assays above

CCOc1c(N2CCOCC2)cnn(C)c1=O
not listed: [11] | [13] | [14]
inactive: all other assays above

CC1=C(C/C=C(\C)CCC[C@H](C)CCC[C@H](C)CCCC(C)C)C(=O)c2ccccc2C1=O
not listed: [1] | [12] | [13] | [14]
inactive: all other assays above

O=C(O)c1cc(C(=O)O)cc(C(=O)O)c1
not listed: [1] | [7] | [11] | [13]
inactive: all other assays above

CCCCS(=O)(=O)N[C@@H](Cc1ccc(OCCCCC2CCNCC2)cc1)C(=O)O
not listed: [1] | [12] | [13] | [14]
inactive: all other assays above

CCCCOCCOC(=O)CCCCCCCCC(=O)OCCOCCCC
not listed: [7] | [14]
inactive: all other assays above

CCN[C@H]1C[C@H](C)S(=O)(=O)c2sc(S(N)(=O)=O)cc21
not listed: [11] | [13] | [14]
inactive: all other assays above

CCCC[N+](C)(CCCC)CCCC
not listed: [11] | [13] | [14]
inactive: all other assays above

CC(=O)c1ccccc1[N+](=O)[O-]
not listed: [12] | [13] | [14]
inactive: all other assays above

CCO[Si](OCC)(OCC)c1ccccc1
not listed: [12] | [13] | [14]
inactive: all other assays above

NC(=O)Cc1cccc2ccccc12
not listed: [1] | [12] | [13] | [14]
inactive: all other assays above

C=CCCCCCCCCC(=O)OCC
not listed: [1] | [12] | [13] | [14]
inactive: all other assays above

C=CCOCC(O)CO (stereo not drawn)
not listed: [12] | [13] | [14]
inactive: all other assays above

CCOC(=O)C(=O)CCCCCCl
not listed: [7] | [13] | [14]
inactive: all other assays above

O=C1CCCCCCCCCCCCCCO1
not listed: [6] | [12]
inactive: all other assays above

Cc1cccc(C)c1NC(=O)CC12CCCN1CCC2
not listed: [7] | [13] | [14]
inactive: all other assays above

CC(=O)c1ccc2ccccc2c1
not listed: [6] | [13] | [14]
inactive: all other assays above

C=C(C)C(=O)OCCOCCOCCOCCOC(=O)C(=C)C
not listed: [6] | [12] | [14]
inactive: all other assays above

C=CN1CCCCCC1=O
not listed: [7] | [13] | [14]
inactive: all other assays above
